Measurements from PubChem BioAssay AID1259336 (Sattelle Laboratory, UCL Respiratory, Division of Medicine, …, 2017).
The source made the active and inactive calls. Cut-off read from the data, not from the text of the source: active = log2 fold change growth below about -1.8; inactive = the rest.

Assay: anthelmintic activity against nematode growth – whole organism, log2 fold change (AID 1259336);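 note: growth scored by imaging after five days at 20 °C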
Settings: C. elegans growth, anthelmintic screen; hits give low values

log2 fold change growth, active:
O=C(Nc1nc(-c2ccccn2)cs1)C1CC1c1ccccc1F (stereo not drawn) -2.09
Nc1ccc(C(=O)Nc2ccc(-c3nc4ccccc4o3)cc2)cc1 -7.04

log2 fold change growth, inactive:
COc1ccccc1OCCCCn1c(C2CC2)nc2ccccc21 0.559
Cc1ccc(NC(=O)C[C@H]2COc3ccccc3O2)cc1Cl -0.476
CC[C@H](CO)NCCN[C@H](CC)CO -0.0318
COc1cc(NC(=O)Cc2nn(C)c(=O)c3ccccc23)ccc1Cl 0.419
CS(=O)(=O)c1ccccc1C(=O)N(Cc1ccccc1)c1ccccc1 -0.293
CC(=O)NC[C@H]1CN(c2ccc(N3CCSCC3)c(F)c2)C(=O)O1 0.00512
CC(C)(C)OC(=O)N1CCC(Cn2nc(-c3cnc4ccccc4c3)c3c(N)ncnc32)CC1 -0.248
COc1ccc(CCN2CCC(NCc3cccc(N(C)C)c3)CC2)cc1 0.27
Clc1ccc(Cl)c(CO[C@H]2CCCC[C@@H]2n2ccnc2)c1 0.0539
c1ccc(Oc2ccc(-c3cc(N4CCNCC4)n[nH]3)cc2)cc1 0.489
Cc1ccc(-c2nc(CN(Cc3ccccn3)C(C)C)cs2)o1 0.617
CC1=NN(c2nc3ccccc3s2)C(=O)[C@H]1Cc1cccc2ccccc12 -0.647
COc1cc(OC)cc(C(=O)NC[C@H]2Cc3cc(Cl)cc(-c4ccncc4)c3O2)c1 -1.17
CCOC(=O)c1noc(N)c1-c1ccccc1 0.292
Nc1ncnc2c1c(-c1cnc3ccccc3c1)nn2CC1CCNCC1 0.195
COC(=O)c1c(NC(=O)c2c(F)c(F)c(F)c(F)c2F)sc2c1CCCCC2 0.243
COC(=O)c1c(NC(=O)c2cc3ccccc3oc2=O)sc2c1CCN(Cc1ccccc1)C2 -0.125
CCN(CC)S(=O)(=O)c1ccc(Cl)c(C(=O)Nc2ccc3nc(C)sc3c2)c1 -1.22
O=C(NCc1ccco1)N1CCN(Cc2ccc(Cl)s2)CC1 0.334
CC[C@@H]([C@H](C)O)n1ncn(-c2ccc(N3CCN(c4ccc(OC[C@@H]5CO[C@@](Cn6cncn6)(c6ccc(F)cc6F)C5)cc4)CC3)cc2)c1=O -1.34
COC(=O)c1cccc2oc(-c3cccc(OC)c3NC(=O)c3cc(-c4ccccc4)on3)nc12 -0.13
c1csc(-c2cnc3sc(NCC4CCOCC4)nn23)c1 -0.257
NC(=O)c1cc(-c2ccsc2)ccc1OCCOc1ccccc1 0.0714
CC[C@H](Sc1nc2ccccc2o1)C(=O)Nc1nccs1 -0.397
Nc1ncnc2c1c(Cc1cccc3ccccc13)nn2CC1CCNCC1 -0.11
Cc1cc(C)cc(COc2ccc3c(C)c(CCC(=O)O)c(=O)oc3c2C)c1 -0.0961
Cc1cc(Cl)ccc1NC(=O)CCc1ccc(S(=O)(=O)NCC(C)C)cc1 -0.221
N#Cc1ccc(-c2cnc(N)c(-c3ccc(C(N)=O)cc3)n2)cc1 -0.619
NC(N)=Nc1ccc(-c2ccc(-c3ccc(N=C(N)N)cc3Cl)o2)c(Cl)c1 0.171
O=C(NC1CC1)c1ccc(CSCc2ccccc2Cl)o1 0.276
COc1ccc(Cn2cnc3c(-c4ccco4)nc(Cl)nc32)cc1 -0.325
COc1cccn2c(C(=O)N3CCCCC3)c(C(F)(F)F)nc12 0.258
CS(=O)(=O)Cc1nc2ccccc2oc1=O -0.133
COc1cccc(-c2cc3c(Nc4cccnc4)nccc3[nH]2)c1 0.319
Cc1ncc(-c2ccnc(Nc3ccc(S(C)(=O)=O)cc3)n2)n1C(C)C 0.268
c1ccc(Oc2ccc(-c3cc(N4CCOCC4)n[nH]3)cc2)cc1 0.348
